# CYP2C9 act: increases human cytochrome P450 2C9 activity; P11712; recombinant CYP2C9, luciferin-H conversion, luminescence; active compounds read high; factor 1 = untreated enzyme, 0 = blocked; activation factor at 5 µM; 1.4% of 96,000 active;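 active means activation factor of 2 or more for CYP2C9 at a 5 µM dose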;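 further: 0 = sulfaphenazole-blocked wells and 1 = vehicle-only wells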
# Target sequence (P11712 whole entry, looked up): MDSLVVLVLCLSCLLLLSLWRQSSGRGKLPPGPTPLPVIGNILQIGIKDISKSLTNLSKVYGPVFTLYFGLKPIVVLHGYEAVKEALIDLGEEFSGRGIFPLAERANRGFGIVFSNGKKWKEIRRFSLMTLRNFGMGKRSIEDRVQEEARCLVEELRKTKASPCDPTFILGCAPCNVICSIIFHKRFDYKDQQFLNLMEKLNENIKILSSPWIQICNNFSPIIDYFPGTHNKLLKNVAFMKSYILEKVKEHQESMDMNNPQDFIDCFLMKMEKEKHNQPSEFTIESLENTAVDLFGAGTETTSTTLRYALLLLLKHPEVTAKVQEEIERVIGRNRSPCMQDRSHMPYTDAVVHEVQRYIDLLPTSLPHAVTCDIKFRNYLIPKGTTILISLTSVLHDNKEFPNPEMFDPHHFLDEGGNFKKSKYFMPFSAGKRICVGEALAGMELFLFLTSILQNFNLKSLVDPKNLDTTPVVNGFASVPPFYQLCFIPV
# Mac1 fbg inh: blocks human CD11b/CD18 adhesion to fibrinogen; K562 CD11b/CD18 adhesion to fibrinogen, ATPlite luminescence; Mn2+ added to activate the integrin; inhibition, % at 10 µM; 0.54% of 93,000 active; AID 1497;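 active means primary inhibition of 50% or more at 10 µM, then 40% or more on retest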
# CYP2C19 inh: inhibitors of human CYP2C19; 21% of 96,000 active; inhibition, % at 5 µM; CYP2C19 Supersomes, luciferin-H EGE luminescence, 30 min; P33261; AID 778;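 active means CYP2C19 inhibition above a set limit at 5 µM in the primary screen, cut at about 50% in these data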;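 further: plate controls were negative control wells for no effect and 2.5 mM tranylcypromine positive control for full effect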
# CYP2C9 inh: human CYP2C9 inhibition | P11712 | CYP2C9 Supersomes, luciferin-H conversion, luminescence | inhibition, % at 5 µM | 20% of 96,000 active;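 active means blocking of liver enzyme CYP2C9 beyond about 50% at 5 µM, limit read from the data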
# Mac1 fbg enh: increases human CD11b/CD18 adhesion to fibrinogen; P05107+P11215; K562 CD11b/CD18 adhesion to fibrinogen, ATPlite luminescence; activation, % at 10 µM; 0.07% of 93,000 active; AID 1499;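 active means 10 µM primary screen giving 50% or more activity, confirmed by 40% or more on retest at that dose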
# CYP2C19 act: activators of human cytochrome P450 2C19 | activation factor at 5 µM | 96,000 tested, under 10 active | recombinant CYP2C19, luciferin-H EGE luminescence; active compounds read high; 0 = fully inhibited enzyme, 1 = untreated enzyme | P33261;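 active means activation factor of at least 2 at 5 µM in the primary screen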;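 further: 0 = wells with 2.5 mM tranylcypromine and 1 = vehicle-only wells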
# The depositor's hits bear a star; / = no result shown. Hits are enriched below; roughly 28% of the tested compounds scored in any of these assays.
SMILES,CYP2C9 act,Mac1 fbg inh,CYP2C19 inh,CYP2C9 inh,Mac1 fbg enh,CYP2C19 act
O=C(Cn1nc(-c2ccccc2)ccc1=O)NCCN1CCN(Cc2ccccc2)CC1,0.9,-42,84*,8,0,0.2
O=C(NCc1cccnc1)C1c2ccccc2C(=O)N1C1CCCCCC1 (stereo unspecified),0.8,-15,68*,20,-4,0.3
O=C(CN1CCN(c2ccccc2O)CC1)NC(=O)NCc1ccco1,/,-5,/,/,0,/
Cc1ccc(-c2nnn(CCC(=O)Nc3ccc4c(c3)OCO4)n2)cc1,1,15,1,3,-2,1
Cc1csc2ncc(C(=O)NC(C)c3ccccc3)c(=O)n12 (stereo unspecified),1.4,-8,48,-36,2,0.5
COC(=O)c1c(-c2cccc(OC)c2)csc1N,1.1,6,27,-11,2,0.7
Cc1ccc2c(c1)-c1c(ssc1=S)C(C)(C)N2C(=O)CSc1nncn1C,0.6,6,76*,43,3,0.2
CC(=O)N1c2ccc3ccccc3c2C(C)CC12CCCCC2 (stereo unspecified),0.1,-25,98*,94*,0,0
CCC(=O)Nc1cccc(-c2cn3ccsc3n2)c1,1.5,7,-1,-52,0,1
CCc1nc(N)c(C#N)c(-c2ccc(F)cc2)c1C,1,-6,36,4,-3,0.6
CCCCCn1ccc(=N)cc1,1.1,31,-3,-5,-3,1
CCCCNC(=O)c1onc(CSc2ccc(OC)cc2)c1C(=O)O,0.2,10,-12,80*,-7,1.1
COC(=O)c1ccccc1NC(=O)CN(C)S(=O)(=O)c1cc(C)ccc1OC,0.3,/,94*,67*,-1,0.1
COc1cc(C(=O)Oc2ccccc2/C=N/NC(=O)c2ccc(C)c(Cl)c2)cc(OC)c1OC,/,-20,/,/,11,/
CCOC(=O)c1cccc(NC(=O)CSc2nnc(-c3cccnc3)n2C)c1,0.6,/,22,38,/,0.8
COc1ccc(-c2n[nH]c(C)c2-c2cnn(-c3ccccc3)c2)c(O)c1C,0.5,0,39,52*,1,0.6
COc1ccc(N2CCN(c3oc(-c4ccccc4OC)nc3C#N)CC2)cc1,1,20,19,1,-4,0.8
COc1cc(C)c(Br)cc1S(=O)(=O)NCc1ccccc1,1.4,-17,65*,-38,6,0.3
CCn1cc(/C=N/NS(=O)(=O)c2ccc(C)cc2)c(C)n1,0.2,-26,88*,83*,-1,0.1
CCN(C(=O)Cc1c(C(=O)O)[nH]c2ccccc12)c1cc(OC)ccc1OC,0.9,40,-18,14,0,1.2
Cc1ccc(S(=O)(=O)Cn2nnnc2C(c2ccccn2)N2CCN(c3ccccc3)CC2)cc1 (stereo unspecified),0.3,3,72*,68*,-3,0.3
CCn1cc(C(=O)NCC2CCCO2)c(=O)c2cc(S(=O)(=O)N3CCCCCC3)ccc21 (stereo unspecified),0.4,8,18,57*,-2,0.8
COc1ccc(CCNC(=O)CSc2nn(-c3ccccc3)c(=S)s2)cc1OC,/,8,/,/,2,/
CCOC(=O)Cn1nnnc1CN(Cc1ccc(OC)cc1)Cc1cc2cc(CC)ccc2[nH]c1=O,0,0,97*,95*,1,0
CC(=O)Cc1nsc(Nc2ccccc2)n1,0.8,-35,77*,18,0,0.2
SMILES,CYP2C9 act,Mac1 fbg inh,CYP2C19 inh,CYP2C9 inh,Mac1 fbg enh,CYP2C19 act
CCCc1cc(C(=O)NCCc2ccccc2)no1,0.6,-15,63*,40,3,0.4
CCCn1nc(Oc2nc(SC)nc(N(C)C)n2)ccc1=O,0.9,9,30,8,-2,0.7
CCCCN(CC)C(=O)Cn1c(=O)sc2ccccc21,1,-2,44,4,-2,0.6
O=C(CN1C(=O)NC2(CCCCCC2)C1=O)c1ccc2c(c1)OCCO2,0.6,-19,14,41,2,0.9
CCN(CCNS(=O)(=O)c1ccc2[nH]c(=O)sc2c1)c1ccccc1,0.8,4,100*,24,-1,0
COc1cccc(C2(O)CCN(C(=O)C3CC3)CC2)c1,1,11,19,-4,-2,0.8
CCOC(=O)CSc1nnc(C)n1N,1,4,3,-2,-2,1
Cc1cccc(NC(=O)Cn2cnc3c(oc4nc5c(cc43)COC(C)(C)C5)c2=O)c1,/,2,/,/,2,/
C=CCn1c(CNC(=O)c2cccs2)nnc1SCC(=O)Nc1ccc(C(=O)O)cc1,1,5,-5,-3,-3,1
Cn1c(=O)oc2cc(S(=O)(=O)N3CCN(Cc4ccc5c(c4)OCO5)CC3)ccc21,0.7,/,25,30,/,0.7
Nn1c(SCC(=O)Nc2ccc3c(c2)OCO3)nnc1-c1ccccc1,0.5,-29,28,51*,2,0.7
O=C(CSc1nnnn1C1CCCC1)Nc1ccc2c(c1)OCO2,0.5,-1,39,55*,8,0.6
O=C(NCc1ccc(Cl)cc1Cl)C1CCN(S(=O)(=O)c2ccc3c(c2)OCCCO3)CC1,/,17,/,/,2,/
FC(F)(F)c1cc(-c2ccco2)nc(NCCc2ccccc2)n1,0.6,/,12,38,/,0.9
COC(=O)c1cccc(N2C(=O)c3ccccc3S2(=O)=O)c1,0.7,42,41,28,3,0.6
CCOC(=O)C(NCCc1ccccc1)(NC(=O)CC)C(F)(F)F (stereo unspecified),/,-8,/,/,1,/
Fc1ccc(CSc2ncnc3sc4c(c23)CCCC4)cc1,0.7,-12,28,26,3,0.7
COC(=O)c1sccc1NC(=O)CN(C)NS(=O)(=O)c1ccc(F)cc1,0.1,/,17,91*,/,0.8
O=C(CSc1nnc(-c2ccccc2)n1Cc1ccco1)Nc1ccc2c(c1)OCCO2,0.5,-7,56*,55*,1,0.4
NC(=O)C1CCCN(C(=S)Nc2cccc3ccccc23)C1 (stereo unspecified),/,2,/,/,0,/
CCCCNC(=O)c1onc(CSc2ccccc2F)c1C(=O)O,0.4,-8,0,57*,-4,1

# Bioassay records: PubChem, Sanford-Burnham Center for Chemical Genomics
